Only some compounds are listed: those with a hit (about 21% of all), similar ones and a draw of the others.
Sm TGR inh: S. mansoni TGR enzyme inhibition; 360,000 compounds, 3% hits; purified TGR, DTNB reduction, TNB absorbance 405 nm; Potency, µM (highest dose often 114 µM), for the others: at the top dose activity change, negative = inhibition, usual class: inhibitors; Q962Y6; also: potency is read from the fitted curve at half-maximal effect; % is scaled to controls: 0 for no effect and ±100 for the full control effect; nearly all actives have a fitted effect of over 60% in size
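TGR 20 nM + NADPH 100 uM (dispensed conc.), cpd preinc 15 min RT; start with NADPH (500 uM addition) then DTNB (15 mM addition). Kinetic TNB absorbance, 405 nm filter. Four-parameter Hill fit across titration.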
CHX counter: affects cycloheximide protein synthesis inhibition readout, counter-screen | max response, % | AID 2314 | cell reporter, cycloheximide protein synthesis inhibition counterscreen | 300,000 compounds, 12% hits; in the data active = max response mostly above about 13%, no sharp cut-off; inactive = mostly below about 14%; also: read at 38.3 µM for the half of the compounds with a filed dose; 0% is about no effect
Pf growth 96h: P. falciparum growth inhibition at 96 hour, primary screen for plastid delayed-death inhibitors; Potency, µM (top dose mostly 28.7 µM), inactives show top-dose activity change, negative = inhibition, most hits filed as inhibitors; 320,000 compounds, 6.9% hits; P. falciparum luciferase reporter growth, 96 h; also: potency is read from the fitted curve at half-maximal effect; % is scaled to controls: 0 for no effect and ±100 for the full control effect
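Luminescence readout: decreased luciferase signal marks inhibited growth of reporter-expressing P. falciparum in infected red cells (2% hematocrit, 0.05% parasitemia final), exposed to compound two generations (96 h, 37 C, 5% CO2).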
Shiga toxin inh: blocks Shiga toxin action in Vero cells | Vero cells, Shiga toxin protein synthesis inhibition reporter | inhibition, % at 38.7 µM | 290,000 compounds, 9.2% hits | AID 2315; in the data active = inhibition mostly above about 28%, no sharp cut-off; inactive = mostly below about 43%; also: 0% is about no effect
Pf growth 48h: P. falciparum growth inhibition at 48 hours (one generation). P. falciparum luciferase growth in erythrocytes, 48 h. Potency, µM (top dose mostly 28.7 µM), for inactives: at the top dose activity change, negative = inhibition, hits mostly inhibitors. 310,000 compounds, 5.9% hits. AID 504832; also: potency is read from the fitted curve at half-maximal effect; % is scaled to controls: 0 for no effect and ±100 for the full control effect
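Erythrocytes infected with P. falciparum carrying an integrated firefly luciferase reporter (2% hematocrit, 0.1% parasitemia final) were exposed to compounds in RPMI 1640 with 0.5% Albumax at 37 C, 5% CO2. Growth inhibition was scored as reduced luminescence.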
NS1 inh: inhibitors of influenza NS1 protein function; Potency, µM (highest dose often 46.1 µM), without a hit: at the top dose activity, positive = more growth; 270,000 compounds, 0.4% hits; calls by dose curve; also: potency is read from the fitted curve at half-maximal effect; actives are rising curves; nearly all actives have a fitted effect of over 50% in size
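Recovery from NS1-induced slow growth read by OD600 in budding yeast switched to galactose assay medium (pH 6.0, -URA) at 1:100 dilution. Compound 23 nl per well; the matching strain lacking NS1 serves as control.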
* marks the source's active call; other numbers are inactive results; u = inconclusive; x = no result given; [ ] = remark or other dose. Unless noted, calls follow the shape of the dose curve; as a rule, active = well fitted curve in the direction sought with a large enough effect; inconclusive = small, poorly fitted or top-dose-only effect, or another doubt; inactive = no such curve, though single readings can be large; an effect the other way counts as inactive or inconclusive.

SMILES | Sm TGR inh | CHX counter | Pf growth 96h | Shiga toxin inh | Pf growth 48h | NS1 inh
O=C(NNC(=S)Nc1ccccc1)c1cccs1 | 0.1% | 37.8* | 256.0% | 47.1* | 193.0% | 4.1%
CCN(CC(=O)Nc1cc(C)c(Cl)cc1OC)CC(=O)NC1CCS(=O)(=O)C1 (stereo not drawn) | 4.8% | 8.7 | u | -3.5 | 23.2% | 1.4%
Cc1nc(C)c(-c2ccc(SCC(=O)Nc3cccc(Cl)c3)nn2)s1 | -1.1% | 13.8 | 13.1µM* | -5.8 | -6.8% | -3.5%
CCOc1cc(/C=N/N=C/c2ccc(O)c(OCC)c2)ccc1O | -15.2% | 10.7 | 5.0% | 21.2 | x | 2.5%
O=C(O)c1cn(Cc2ccccn2)c(=O)c2ccccc12 | -6.8% | -2.7 | 81.5% | -8.4 | u | x
O=C1/C(=C/c2ccncc2)N=C2CCCCCN12 | -16.5% | 11.4 | 23.4% | -5.8 | -8.1% | 9.6%
Cn1cccc1/C=C1\SC(=Nc2ccc(O)cc2)NC1=O | -26.3% | 44.3* | u | 36.9* | u | 3.1%
CN(C(=O)c1ccc(OCC=C(c2ccccc2)c2ccccc2)cc1)c1ccccc1I | x | 3.3 | x | 13.6 | x | x
CCc1ccc(NC(=O)COc2ccc3c(c2)OCO3)cc1 | 0.3% | 31.4* | -12.2% | 41.8* | 27.5% | -48.1%
CSc1nc(N)nc(SCC(=O)c2ccccc2)c1C#N | u | 19.1* | 107.5% | 58.1 | 34.0% | u
COc1ccc(-c2cc3nc(C)cc(NCCO)n3n2)cc1 | 16.6% | 22.4* | 4.65µM* | 23.8 | -28.1% | -4.3%
CCCCCCSC1=C(C#N)C(c2ccc(C)o2)CC(=O)N1 (stereo not drawn) | 44.7µM* | 1.3 | -5.5% | -9.7 | 3.5% | -12.4%
Cc1cccc(N/N=C/c2ccc(O)c(O)c2O)c1 | 7.08µM* | 0.4 | 8.3% | 11.6 | u | -2.0%
CCOc1cc(C(=O)Nc2nnc(CC)s2)ccc1OCC(=O)N1CCOCC1 | 0.5% | -4.6 | u | 5.9 | 0.262µM* | 4.6%
O=C(C(NS(=O)(=O)c1cccs1)c1ccccc1)N1CCN(c2ccccc2)CC1 (stereo not drawn) | -2.2% | -1.7 | 11.7µM* | 11.7 | u | u
COc1ccccc1N1CCN(C(=O)c2cc3c(=O)n(C)c4ccccc4c3n2C)CC1 | -3.3% | -2.0 | 7.38µM* | -7.7 | x | -36.0%
COc1cc(OC)c(NC(=O)CCn2cccn2)cc1Cl | 6.7% | x | x | x | x | x
Cc1cc(C)c2c(=O)[nH]c(SCC(=O)Nc3ccccc3)nc2n1 | 3.6%[11.4 µM] | -1.7 | x | -2.9 | x | 6.9%
Cc1ccc(OCC(=O)NCCCNC(=O)c2ccncc2)cc1 | 12.6% | 6.1 | -5.8% | -8.3 | u | 1.8%
CC1CCN(C(=O)CSc2nc(N)c3c4c(sc3n2)CN(C)CC4)CC1 | -10.1% | -5.9 | 0.828µM* | -2.0 | 2.33µM* | 12.3%
Cc1ccc(OCCN(C)C(=O)c2cc(COc3ccc(F)cc3F)on2)cc1 | 1.3% | 12.6* | 23.0% | 33.0 | -0.2% | -0.3%
CN1CCC(OC(=O)C(Oc2ccc(Cl)cc2)Oc2ccc(Cl)cc2)CC1 | x | x | -1.3% | x | 4.8% | x
O=C(NC1CC1)c1sc2cc([N+](=O)[O-])ccc2c1Cl | -3.1% | 26.9* | 140.0% | 18.0 | 46.3% | 12.0%
O=C(Nc1nc2ccccc2s1)Nc1ccc([N+](=O)[O-])cc1Cl | 0.4% | -1.8 | 1.04µM* | -3.4 | u | 2.7%
Cc1noc(NS(=O)(=O)c2ccc(NC(=O)CS(=O)(=O)c3ccccc3)cc2)c1C | -32.5% | -1.0 | -19.0% | -4.0 | -2.6% | -14.0%
SMILES | Sm TGR inh | CHX counter | Pf growth 96h | Shiga toxin inh | Pf growth 48h | NS1 inh
CCc1ccc(OCC(=O)Nc2ccc3c(c2)OCCO3)cc1 | 20.2% | 27.0* | -18.3% | 29.7 | 11.4% | -29.6%
CCSc1nc2c([nH]c3ccccc32)c(=O)n1C | u | -4.6 | -21.8% | 10.1 | x | 2.6%
CC(=O)N1CCN(Cc2nc3cc(NC(=O)c4cccs4)ccc3n2C)CC1 | -5.6% | 1.3 | 6.3% | -7.1 | -10.7% | 3.5%
Cc1ccc(-c2noc(-c3cccnc3NCc3ccc(Cl)cc3)n2)cc1 | -0.3% | x | x | x | x | x
COCCCC1CCN(C(=O)C2CCC(=O)N(CC3CCCCC3)C2)CC1 (stereo not drawn) | -1.5% | -3.0 | 1.47µM* | 2.5 | 2.0% | -6.0%
N[C@@H](Cc1c[nH]c2ccc([N+](=O)[O-])cc12)C(=O)O | x | x | x | x | x | -5.6%
COc1ccc(OC)c(NC(=O)C2COc3ccccc3O2)c1 (stereo not drawn) | 0.4% | 9.7 | u | 2.7 | u | -71.0%
O=C(O)C[n+]1ccccc1 | x | x | x | x | x | 8.3%
CCCn1c(COc2cccc(C)c2)nc2ccccc21 | -3.3% | x | x | x | x | x
Cc1cc(F)ccc1Nc1nc2ccc(Cl)cc2n2cnnc12 | 1.7% | x | x | x | x | x
O=C(CN1CCOCC1)Nc1scc2c1c(=O)oc1ccccc12 | 6.6% | 1.1 | 27.9% | 16.7 | 42.4% | 5.8%
N#C/C(=C/c1ccc(N2CCOCC2)o1)c1ccc(Br)cc1 | 2µM* | 76.8* | 5.22µM* | 109.5* | 76.0% | -13.0%
COC(=O)c1ccc(C2c3[nH]c4ccccc4c3C[C@H]3C(=O)N(C4CCN(Cc5ccccc5)CC4)CC(=O)N23)cc1 (stereo partly drawn) | 4.4% | 3.1 | 3.29µM* | -4.2 | 4.65µM* | 5.6%
Cc1cc(-c2c(C)[nH]n(-c3ccccc3)c2=O)n(-c2ccccc2)n1 | 11.9% | -1.8 | 16.2% | -7.8 | 5.8% | u
O=C(Cc1csc(NC(=O)Nc2ccc(Cl)cc2)n1)NC1CCCC1 | 15.2% | x | u | x | u | x
Cc1ccc(CCNC(=O)c2cc(S(=O)(=O)N3CCCC3)cn2C)cc1 | 11.2% | -1.2 | -27.4% | -2.1 | -12.3% | 2.4%
CCCCCCN(C(=O)CCCCCN1C(=O)NC(c2ccc(-c3ccccc3)cc2)C(C(=O)OCc2ccccc2)=C1C)C(C(=O)NCCCC)c1ccccn1 (stereo not drawn) | u | -3.3 | 2.33µM* | -5.0 | 2.94µM* | -13.4%
CCc1ccc(NC(=O)CSc2n[nH]c(C)c2[N+](=O)[O-])cc1 | -7.5% | 1.1 | 12.7% | 1.0 | 38.2% | 0.3%
COc1ccc(CCNC(=O)c2ccc3c(c2)sc2nc(-c4ccccc4)cn23)cc1OC | 4.2% | x | x | x | x | x
CCOC(=O)N1CCC(N2CC34C=CC(O3)C(C(=O)Nc3ccc(F)cc3)C4C2=O)CC1 (stereo not drawn) | -3.1% | -0.8 | 14.7µM* | -12.4 | x | -20.1%
CCSc1nnc(-c2ccccc2NC(=O)CC)c(=O)[nH]1 | 6.1% | -4.4 | 4.65µM* | -10.3 | -18.1% | 1.8%
NC(=O)CSc1nc(C2CC2)nc2sc3c(c12)CCCC3 | 0.0% | 19.1* | u | 47.4* | 151.3% | 5.5%
CCOc1ccc(C(=O)Nc2nnn(CC)n2)cc1 | 0.0% | 35.6* | x | 75.3* | 74.6% | -11.3%
CCn1cc(/C=C(\NC(=O)c2ccccc2OC)C(=O)NCCCN2CCOCC2)c2ccccc21 | -20.4% | 7.7 | 9.28µM* | -5.0 | u | -2.4%

Source: PubChem
